The source of these data is PubChem BioAssay (EPA / NIEHS).

Where “and” joins values, the source holds several entries; their conditions need not be identical. Identical values can stand only once. Some structures have more than one record in an assay (separate samples or runs), and their calls can disagree. Calls of active or inactive are those of the source. The calls were made as follows: active = hit-call score of the fitted dose curve at least 0.9, where 1 is the maximum; inactive = score below 0.9.

A short description of this assay: BSK_3C_Proliferation: Cell Proliferation Assessment in the BioMAP Diversity Plus: 3C Assay (AID 2283006).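 As to AC50: potency may reflect either rise or fall in cell number versus DMSO.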 The following applies: primary human endothelial cells (HUVEC). As to the method: BSK_3C is a cell-based, multiplexed-readout assay that uses umbilical vein endothelium, a human vascular primary cell, with measurements taken at 24 hours after chemical dosing in a 96-well plate.BSK_3C_Proliferation is an assay component measured in the BSK_3C assay. It measures 0.1% sulforhodamine related to cell proliferation using Sulforhodamine staining technology.Data from the assay component BSK_3C_Proliferation was analyzed into 1 assay endpoint. This assay endpoint, BSK_3C_Proliferation, was analyzed with bidirectional fitting relative to DMSO as the negative control and baseline of activity. Using a type of viability reporter, measures of total protein for gain or loss-of-signal activity can be used to understand the viability at the cellular-level. Furthermore, this assay endpoint can be referred to as a secondary readout, because this assay has produced multiple assay endpoints where this one serves a viability function. To generalize the intended target to other relatable targets, this assay endpoint is annotated to the cell cycle intended target family, where the subfamily is proliferation.
The levels of cell surface (or secreted, indicated by the prefix "s") biomarker endpoints were measured by ELISA. Overt cytotoxicity to cells in confluent adherent cultures (all systems other than the BT system) was assessed by measuring total protein levels using sulforhodamine B (SRB) staining in parallel cultures at the time of biomarker measurements, indicated as SRB endpoints. For proliferation assays for adherent cell types, individual cell types are cultured at sub-confluence and relative cell numbers quantified by SRB staining at time points optimized for each system (48 h: 3C and CASM3C systems; 72 h: BT and HDF3CGF systems; 96 h: SAg system). SRB was performed by staining cells with 0.1% SRB after fixation with 10% TCA and reading wells at 560 nm.Viability and proliferation of PBMC (T cells) was quantified by Alamar Blue reduction for the SAg and BT systems. For PBMC viability (referred to as PBMC Cytotoxicity within the assay endpoint names), cells were plated (75,000/well in a 96-well plate) and then chemical samples added for 1 h before addition of activators, SEB and TSST-1 (20 ng/mL final concentration each). Cells were incubated for 90 h. Then, Alamar Blue (20 uL/well) (Invitrogen, Cat DAL1100) was added for 6 h, and the plates were read with a fluorescence microplate reader at 546/580 nm (excitation/emission). For PBMC proliferation, cells were plated and activated as above but incubated for only 16 h prior to addition of Alamar Blue. Plates were read after 6 h.
As to `COC(=O)CCC(F)(F)C(F)(F)C(F)(F)C(F)(F)F`, the outcome was inactive. As to `O=C(Cl)C(F)(F)C(F)(F)C(F)(F)C(F)(F)C(F)(F)C(F)(F)C(F)(F)C(F)(F)F`, the AC50 was 44.9 µM (active) and 53.1 µM (active) and 54.2 µM (active). On to `C=CC(=O)OCC(F)(F)C(F)(F)C(F)(F)C(F)(F)C(F)(F)C(F)(F)C(F)(F)F`, for which the AC50 is 30 µM (active). As to `O=C(O)C(F)(F)C(F)(F)F`, the outcome was inactive. For the molecule `N=C(N)C(F)(F)C(F)(F)C(F)(F)C(F)(F)C(F)(F)C(F)(F)C(F)(F)F`, the AC50 is 50.7 µM (active) and 24.7 µM (active).

Regarding `O=S(=O)(OCC(F)F)C(F)(F)F`, the outcome was inactive.

Take `O=C(O)C(F)(F)C(F)(F)C(F)F`: the result was inactive. Still for that read-out and setting: in the case of `FC(F)(F)C(F)(F)C(F)(F)C(F)(F)C(F)(F)C(F)(F)CC1CO1` (stereo not given) it was “inactive”; in that of `FC(F)(F)C(F)(F)C(F)(F)C(F)(F)C(F)(F)C(F)(F)C(F)(F)I`, “inactive”. `O=C(O)C(F)(F)C(F)(F)C(F)(F)F`: the result was inactive. `O=C(CC(=O)C(F)(F)C(F)(F)F)C(F)(F)F`: the result was inactive. Take `CCCCNc1ccccc1`: the outcome was inactive.

As to `Cc1ccc(S(=O)(=O)OCC(F)(F)C(F)(F)C(F)(F)C(F)(F)C(F)(F)C(F)F)cc1`, the AC50 was 30 µM (active) and the result was inactive. Regarding `OCC(F)(F)C(F)(F)C(F)(F)C(F)(F)C(F)(F)C(F)F`, the result was inactive. For `OCC(F)(F)C(F)(F)C(F)(F)F`, the outcome was inactive.

For the molecule `O=S(=O)(O)C(F)(F)C(F)(F)C(F)(F)C(F)(F)C(F)(F)C(F)(F)C(F)(F)F`, the outcome was inactive.

As for `FC(F)(F)C(F)(F)C(F)(F)C(F)(F)C(F)(F)C(F)(F)CCS`, the result was inactive.

With `CC(=O)Nc1ccc(N=Nc2cc(C)ccc2O)cc1`, the AC50 was 4.08 µM (active).

For the molecule `O=C(O)C(F)(OC(F)(F)C(F)(OC(F)(F)C(F)(F)C(F)(F)F)C(F)(F)F)C(F)(F)F` (stereo not given), the result was inactive. Still for that read-out and setting: in the case of `FC(F)(F)C(F)(F)C(F)(F)C(F)(F)C(F)(F)C(F)(F)C(F)(F)C(F)(F)CCS` it was “inactive”; in that of `CCCCOCCOCCOC(=O)CCCCC(=O)OCCOCCOCCCC`, “inactive”. For `O=C(O)C(F)(F)C(F)(F)C(F)(F)C(F)(F)C(F)(F)C(F)(F)C(F)(F)C(F)(F)Cl`, the AC50 is 53.2 µM (active) and 48.1 µM (active). As to `O=C(O)C(F)(OC(F)(F)C(F)(OC(F)(F)C(F)(OC(F)(F)C(F)(F)C(F)(F)F)C(F)(F)F)C(F)(F)F)C(F)(F)F` (stereo not given), the outcome was inactive. For `Oc1ccc(Nc2ccccc2)cc1`, the AC50 is 14.6 µM (active). Regarding `C=C(C)C(=O)OCCC(F)(F)C(F)(F)C(F)(F)C(F)(F)C(F)(C(F)(F)F)C(F)(F)F`, the outcome was inactive.

`O=C(O)C=C(C(F)(F)F)C(F)(F)F`: the result was inactive and the AC50 was 27 µM (active).

Consider `O=S(=O)(OCCOC(F)(F)F)C(F)(F)F`, for which the outcome was inactive. On the same count and under the same terms, in the case of `C=CC/C=C/C/C=C/C/C=C/C` it was “inactive”.

Regarding `O[Si](c1ccccc1)(c1ccccc1)c1ccccc1`, the AC50 is 24.4 µM (active). Regarding `CCN(CC)c1ccc2c(C)cc(=O)oc2c1`, the AC50 was 30.6 µM (active). Take `FC(F)(F)C(F)(F)C(F)(F)C(F)(F)C(F)(F)C(F)(F)C(F)(F)Br`: the outcome was inactive. As to `FC(F)(F)C(F)(F)C(F)(F)N(C(F)(F)C(F)(F)C(F)(F)F)C(F)(F)C(F)(F)C(F)(F)F`, the outcome was inactive. With `CS(C)(=O)=O`, the outcome was inactive. Turning to `O=C(O)C(F)(F)C(F)(F)C(F)(F)C(F)(F)C(F)(F)C(F)(F)C(F)(F)C(F)(F)C(F)(F)C(F)(F)C(F)(F)C(F)(F)C(F)(F)F`, the AC50 is 1.29 µM (active) and 252 nM (active). As for `O=C(O)C(F)(F)C(F)(F)C(F)(F)C(F)(F)C(F)(F)C(F)(F)C(F)(F)C(F)(F)C(F)(F)C(F)(F)C(F)(F)C(F)(F)F`, the AC50 was 20.6 µM (active) and 6.79 µM (active).

As to `CCc1c(Br)c(Br)c(Br)c(Br)c1Br`, the result was inactive. On to `CCCCC(CC)COP(=O)(O)OCC(CC)CCCC` (stereo not given), for which the AC50 is 36 µM (active). In the case of `C#C[C@]1(O)CC[C@H]2[C@@H]3CCc4cc(OC)ccc4[C@H]3CC[C@@]21C`, the AC50 was 31.1 µM (active).

As a reminder, the AC50 is the concentration giving half of the maximal activity seen.
